# Measured values reported in paper PMC5540273 (PLoS ONE, 2017).
# How the values were obtained:
# Settings in all cases: concentration: 1 μM, replicates: in singlicate; n = 1
# BMPR1A = tested on: BMPR1A
# BMPR1B = tested on: BMPR1B
# BMPR2 = tested on: BMPR2
# BMX = tested on: BMX
# BRAF = tested on: BRAF
# BRK = tested on: T1, BRK
# T1 construct: gene PTK6
# BRSK1 = tested on: BRSK1
# BRSK2 = tested on: BRSK2
# BTK = tested on: BTK
# BUB1 = tested on: BUB1
# CAMK1B = tested on: CAMK1B
# CAMK1D = tested on: CAMK1D
# CAMK1G = tested on: CAMK1G
# CAMK1 = tested on: CAMK1
# CAMK2A = tested on: CAMK2A
# CAMK2B = tested on: CAMK2B
# CAMK2D = tested on: CAMK2D
# CAMK2G = tested on: CAMK2G
# CAMK4 = tested on: CAMK4
# CAMKK1 = tested on: CAMKK1
# 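Further: KINOMEscan kinase panel screen.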
SMILES,%Inh (BMPR1A),%Inh (BMPR1B),%Inh (BMPR2),%Inh (BMX),%Inh (BRAF),%Inh (BRK),%Inh (BRSK1),%Inh (BRSK2),%Inh (BTK),%Inh (BUB1),%Inh (CAMK1B),%Inh (CAMK1D),%Inh (CAMK1G),%Inh (CAMK1),%Inh (CAMK2A),%Inh (CAMK2B),%Inh (CAMK2D),%Inh (CAMK2G),%Inh (CAMK4),%Inh (CAMKK1)
Cc1cc(-c2ccc3c(c2)CC[C@@H](N[C@@H](C)c2ccccc2)C3)cnc1N.Cl [GW412617],0%,0%,0%,50%,1%,22%,0%,0%,0%,17%,4%,13%,100%,23%,0%,0%,97.6%,21%,18%,12%
CC(=O)Nc1nc2cnc(Nc3cc(NC(=O)c4cccc(CCC#N)c4)ccc3C)nc2s1,0%,0%,16%,7%,97.7%,0%,0%,11%,32%,14%,0%,30%,0%,25%,20%,0%,0%,0%,15%,0%
CC(C)(C)c1ccc(C(=O)Nc2cn3cc(Cl)ccc3n2)cc1,0%,3%,0%,0%,9%,0%,0%,0%,0%,0%,0%,0%,0%,0%,3%,0%,3%,11%,6%,95.8%
O=C(Nc1n[nH]c2nc(-c3nccs3)c(Br)cc12)C1CCCC1 [SB-742609],0%,0%,13%,0%,12%,26%,93%,85%,0%,37%,20%,1%,8%,0%,0%,0%,15%,11%,0%,8%
CCn1c(-c2ccccn2)nc2cnccc21 [SB-736398],0%,0%,21%,77%,11%,14%,100%,0%,7%,40%,34%,0%,0%,0%,0%,0%,0%,0%,0%,0%
COc1ccc(C2=C(Nc3cccc(C(=O)O)c3)C(=O)NC2=O)cc1 [SB-390765],13%,4%,0%,17%,9%,0%,0%,0%,0%,0%,44%,18%,0%,23%,5%,0%,16%,26%,0%,0%
COc1cc(Nc2nccc(N3CCC(NC(=O)Nc4cc(C)ccc4C)C3)n2)cc(OC)c1OC (centres unmarked) [GSK1379762],0%,0%,0%,35%,7%,13%,0%,0%,0%,26%,14%,10%,0%,17%,0%,0%,0%,16%,0%,21%
O=C(Nc1ccc2c(c1)OCO2)NC1CCN(c2ccnc(Nc3ccc(F)cc3)n2)C1 (centres unmarked) [GSK1379724],0%,0%,18%,5%,1%,16%,0%,0%,0%,24%,16%,30%,23%,35%,0%,0%,15%,13%,1%,9%
CS(=O)(=O)c1ccc(-c2nc3n(c2-c2ccncc2)CCC3)cc1 [SKF-105942],0%,0%,0%,1%,0%,15%,0%,0%,0%,26%,7%,0%,14%,8%,0%,0%,6%,6%,0%,0%
Cc1cccc(-c2cc(Nc3ccncc3)c3ccccc3n2)n1 [GSK223675],0%,0%,0%,1%,0%,0%,0%,0%,0%,0%,25%,26%,6%,17%,0%,0%,20%,26%,0%,12%
